Screening results (PubChem BioAssay)
An excerpt weighted towards active compounds, which were near 6.1% of everything screened.
ERG-DNA inh: ERG Ets/DNA interaction inhibition | P11308 | fluorescence polarization, His-ERG Ets domain / labelled DNA | AID 624246 | Potency, µM (series often up to 76.9 µM), inactives show top-dose FP activity, negative = inhibition, hits mostly inhibitors | hit rate 0.028% among 370,000; active means well fitted inhibition curve with a large enough effect in the polarisation, with a control signal flat; inconclusive means small, poorly fitted or top-dose-only effect, or effect the other way, or a change in a side signal; inactive means no such curve, though single readings can be large or run the other way; the % refers to the polarisation;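 further: polarization taken with two DNA probes labelled with fluorescein and Texas red; potency means the concentration at half of the fitted maximal effect; % of control where 0% means no effect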
Target sequence (P11308 whole entry, looked up, the tested form may be a part): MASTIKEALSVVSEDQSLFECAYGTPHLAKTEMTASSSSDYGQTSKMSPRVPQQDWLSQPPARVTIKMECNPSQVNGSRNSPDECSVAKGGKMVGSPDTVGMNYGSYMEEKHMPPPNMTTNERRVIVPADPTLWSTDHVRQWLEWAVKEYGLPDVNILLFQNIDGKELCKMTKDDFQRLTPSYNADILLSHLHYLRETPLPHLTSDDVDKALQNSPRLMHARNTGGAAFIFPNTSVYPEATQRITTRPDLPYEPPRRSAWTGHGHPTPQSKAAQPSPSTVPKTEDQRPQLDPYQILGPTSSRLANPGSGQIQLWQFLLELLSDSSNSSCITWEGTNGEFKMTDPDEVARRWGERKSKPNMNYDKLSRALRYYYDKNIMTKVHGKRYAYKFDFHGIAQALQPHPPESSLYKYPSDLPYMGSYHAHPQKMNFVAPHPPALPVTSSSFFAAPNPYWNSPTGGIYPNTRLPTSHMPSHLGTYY
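His-tagged ERG Ets domain (1 uM in the protein solution; 300mM KCl, 50mM Tris-HCl, 1mM EDTA, 1mM DTT, pH 7.5) received compound, then a probe mix of 5 nM fluorescein-DNA and 100nM Texas-615-DNA. Fluorescence polarization was read for both dyes.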
D1 agonist: human D1 receptor agonism; HEK293 T-REx D1 cells, calcium flux, agonist mode; activation, % at 2 µM; hit rate 1% among 360,000; in the data active means activation above about 30%; further: 0% is about no effect
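Inducible HEK293 T-REx D1 cells, force-coupled to calcium signalling, were plated at 4000 cells/well with tetracycline and held overnight at 30 C. After no-wash calcium dye loading, compound-evoked calcium rise over 180 s flagged agonists.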
D1 potentiator: enhances dopamine response at the human D1 receptor; P21728; HEK293 TREx D1 cells, calcium flux, dopamine EC20 potentiation; potentiation, % at 10 µM; hit rate 0.036% among 360,000; AID 504651; in the data active means potentiation above about 30%; further: 0% is about no effect
D1 antagonist: blocks dopamine activation of the human D1 receptor; P21728; HEK293 TREx D1 cells, calcium flux, dopamine EC80; stronger effect = lower value; activity change, negative = inhibition, % at 10 µM; hit rate 3.2% among 360,000; AID 504652; in the data active means activity change below about -30%; further: on the % scale 0 is the no-effect control and ±100 the full control effect
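Kinetic fluorescence of a calcium dye serves as the read-out. D1-expressing Hek293 Trex cells, induced overnight at 30 C, are exposed to compound for 180 s before an EC80 dopamine addition, then read 180 s further.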
D3 ag: D3 dopamine receptor (human) agonism. D3R DiscoveRx beta-arrestin cells, luminescence, 90 min. hit rate 0.58% among 410,000. max activation, %. AID 652048. P35462; in the data active means max activation above about 30%; further: 0% is about no effect
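Agonist-mode cell screen: cells plated at 1500/well and incubated overnight at 37 °C, then exposed to library compounds for 90 min at 37 °C. Detection reagent was added for 30–60 min at room temperature, and luminescence was read.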
D3 antag: D3 dopamine receptor (human) antagonism | P35462 | D3R cells, DiscoveRx beta-arrestin luminescence, antagonist mode; stronger effect = lower value | max response, negative = inhibition, % | hit rate 2.5% among 360,000 | AID 652054; in the data active means max response below about -50%; inconclusive means no clear call, values can overlap the other calls; further: on the % scale 0 is the no-effect control and ±100 the full control effect
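Cells plated overnight at 1500 cells/well, then exposed to library compounds with dopamine controls for 90 minutes at 37 degrees C. DiscoveRx reagent added for 30–60 minutes at room temperature; luminescence read, quantitative HTS format.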
An asterisk follows results filed as active; ? = inconclusive; nt = no result shown; ! = a repeat was not active; [ ] = remark or other dose.

SMILES	ERG-DNA inh	D1 agonist	D1 potentiator	D1 antagonist	D3 ag	D3 antag
C=CCc1ccccc1OCC(O)CN1CCN(c2ccc(OC)cc2)CC1 (stereo unspecified)	-5%	5	-8	-64*	-4	-82*
COc1ccc(C(CNC(=O)COc2ccccc2C)N2CCCCC2)cc1 (stereo unspecified)	8%	3	-7	17	-19	-11
CC(=O)Nc1ccc(S(=O)(=O)N2CCC(C(=O)NCCC(=O)NCc3ccncc3)CC2)cc1	0%	4	6	-8	3	2
O=[N+]([O-])c1ccc(N/N=C/c2ccc(O)c(O)c2O)c(S(=O)(=O)N2CCOCC2)c1	9%	6	10	-1	1	-24
Cc1cc(=O)oc2cc(OC(=O)c3cncc(Br)c3)ccc12	-3%	4	-1	-45*	6	8
COc1ccc(C(C[N+](=O)[O-])c2c(-c3ccccc3)cc3ccccn23)cc1 (stereo unspecified)	-1%	7	-1	5	-3	-50*
COc1ccccc1C1CCN(Cc2ccc(Cl)cc2Cl)CC1	0%	4	2	0	-18	-96*
O=c1cc(CO)oc(C(Nc2ccccn2)c2ccccc2F)c1O (stereo unspecified)	0%	nt	nt	nt	-5	-51*
C=CCOc1ccc(/C=C/C(=O)OCC(=O)N2CCCc3ccccc32)cc1	8%	21	-1	-20	4	-21
Cc1ccc(C(=O)NC(=S)Nc2ccc(-c3ccc(CO)o3)cc2)cc1	17%	3	-4	-11	61*	82
CCNC(=O)c1ccc(CSc2nc3ccccc3s2)cc1	-9%	1	-1	-1	9	17
Cc1oc(-c2cccc(Cl)c2)nc1CN1CCC(C(=O)N2CCN(c3ccccc3F)CC2)CC1	6%	11	4	-8	-12	-63*
COc1ccc(Nc2sc(C(=O)c3ccccc3)c(N)c2C(=O)Nc2cc(C)ccc2C)c(OC)c1	5%	47*	1	-19	-1	nt
O=C(Cc1cccc(NC(=O)C2CCCN(C(=O)c3ccccc3)C2)c1)Nc1ccc(C(=O)N2CCCCC2)cc1 (stereo unspecified)	3%	nt	nt	nt	-11	?
COC(=O)c1ccc(Cn2c(CN3CCOCC3)nc3ccccc3c2=O)o1	-8%	3	0	-5	2	0
O=C(NCC1CCOCC1)c1ccc2nc(Cc3cccc(Cl)c3)oc2c1	1%	-1	-23	-53*	-9	2
Fc1ccc(N2CCN(c3nc(CN4CCOCC4)nc4scc(-c5ccccc5)c34)CC2)cc1	14%	4	-2	-46*	0	28
Cc1ccc(C)c(Nc2ccc3nonc3c2[N+](=O)[O-])c1	-1%	5	-6	-11	-1	-10
Cc1cc(N2CCN(C)CC2)nc2ccc(NC(=O)c3ccc(C(C)(C)C)cc3)cc12	13%	20	0	-75*	-6	nt
CC(C)(C)c1ccc(-c2n[nH]c(=S)n2CC2CCCO2)cc1 (stereo unspecified)	14%	5	-1	-9	1	11
Cc1ccc(-c2nc(CN3CCCC(C(=O)N4CCOCC4)C3)c(C)o2)cc1 (stereo unspecified)	?	0	0	-34*	-3	-3
COc1ccc(Cl)cc1C(=O)C1CCCN(Cc2cnc(N3CCOCC3)s2)C1 (stereo unspecified)	8%	6	-2	-1	-12	-79*
O=c1[nH]c(-c2ccccn2)nc2sc(-c3ccccc3)cc12	-7%	7	3	-31*	-11	?
CCCCNC(=S)Nc1cc(S(=O)(=O)N2CCCCC2)ccc1C	7%	23	-15	-37*	14	-3
C[C@@H]1CN([C@@H](C)CO)C(=O)CCCn2cc(nn2)CO[C@H]1CN(C)S(=O)(=O)c1ccc2ccccc2c1	nt	nt	nt	nt	-11	-5
SMILES	ERG-DNA inh	D1 agonist	D1 potentiator	D1 antagonist	D3 ag	D3 antag
CCC(c1nc2ccccc2[nH]1)N(Cc1cccnc1)C(=O)c1cc(-c2ccccc2)on1 (stereo unspecified)	nt	nt	nt	nt	-9	0
COc1ccccc1CNCC(=O)Nc1cc(S(=O)(=O)N2CCOCC2)ccc1Cl	1%	2	-3	-6	13	-8
O=S(=O)(Nc1ccc(C(O)(C(F)(F)F)C(F)(F)F)cc1)c1ccc(Cl)c2nonc12	nt	nt	nt	nt	-8	-25
Cc1ccccc1NC(=O)CCC(=O)N/N=C/c1cc([N+](=O)[O-])ccc1O	10%	0	-4	6	-14	-58*
CCCS(=O)(=O)N1CCC(C(=O)NCCN2CCC(Cc3ccccc3)CC2)CC1	0%	0	-7	-9	5	-57*
CCCCCCNCc1ccc(Br)cc1	nt	12	1	0	-34	-66*
C=CCc1ccccc1OCC(O)Cn1ccnc1C (stereo unspecified)	-3%	5	19	7	-2	14
Cc1ccc(-n2c(Cc3cccn3C)nnc2SCC(=O)Nc2nnc(C)s2)cc1	6%	2	-3	24	-22	30
COc1cc(OC)cc(-c2c(-c3cccs3)c3cc(-c4ccc(C(N)=O)cc4)ccc3n2C)c1	5%	nt	nt	nt	39*	71
Cc1cccc(-n2ncc3c(NC4CCCC4)ncnc32)c1	5%	-4	-1	-34*	-15	nt
O=C(C1Cc2ccccc2CN1S(=O)(=O)c1ccc(F)cc1)N1CCCCC1 (stereo unspecified)	0%	-1	-1	13	1	-1
O=C(CSc1ncnc2ccccc12)c1cccs1	-3%	3	-6	-54*	4	-3
O=C(O/N=C1/CCCc2occc21)c1ccc(Cl)cc1Cl	-1%	4	3	-33*	-1	-8
O=C(NC(c1ccccc1)c1ccccc1)N1CCOCC1	-2%	1	-4	9	4	0
COC(=O)[C@H]1C[C@@H]1[C@H](NS(=O)(=O)c1ccccc1)c1ccccc1	9%	-3	2	18	1	1
CCOC(=O)c1ccc(-c2ccc(/C=N/NC(=O)CN(c3ccccc3Cl)S(C)(=O)=O)o2)cc1	-2%	6	1	6	44*	53
CCN(CC)S(=O)(=O)c1ccc(C)c(NC(=O)CNCc2ccccc2OC)c1	-8%	8	-3	-7	33*	-24
COc1ccc(C)cc1NC(=O)COC(=O)c1ccc(OCc2ccc(Cl)cc2Cl)c(OC)c1	1%	1	-3	-50*	1	9
